Measurements published in PubChem BioAssay (NCATS).
Records with an inconclusive call do not appear. Active and inactive are the calls of the source. Calls follow the shape of the dose curve; as a rule, active = well fitted curve in the direction sought with a large enough effect; inconclusive = small, poorly fitted or top-dose-only effect, or another doubt; inactive = no such curve, though single readings can be large; an effect the other way counts as inactive or inconclusive.

Key:
[1] = biological target: Luciferin 4-monooxygenase (Photinus pyralis) (UniProt P08659); experiment: Primary firefly luciferase (FLuc) qHTS assay for identification of artifact compounds. (AID 1845220); also: nearly all actives have a fitted effect of over 60% in size
In short: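 Compounds sat 15 min at room temperature with 10 uM luciferin and 10 uM ATP (pH 7.6 Tris acetate). Firefly luciferase (10 nM final) was then added, and luminescence was read 5 min later. Data normalized to no-enzyme and DMSO controls were Hill-fitted.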

[2] = Primary fluorescence-based thiol-reactive (MSTI) qHTS assay for identification of artifact compounds. (AID 1845221);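 also: series mostly up to about 54 µM; thiol-reactive compounds lower the probe fluorescence signal; nearly all actives have a fitted effect of over 65% in size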
In short: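 Thiol-reactive compounds detected by quenching of 4 uM MSTI fluorescence (525/598 nm) after 1 h room-temperature dark incubation in PBS pH 7.4, 2% DMSO. qHTS titration; percent inhibition Hill-fitted against Acetyl-MSTI/MSTI controls.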

[3] = test system: Nanoluciferase (engineered Oplophorus gracilirostris luciferase); experiment: Primary Nanoluciferase (NLuc) qHTS assay for identification of artifact compounds. (AID 1845222);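 also: series mostly up to about 54 µM; 0% = DMSO and -100% = no enzyme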
In short: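 Luminescence from secreted NLuc (filtered, 1:55-diluted S16 cell medium) read 5 min after Nano-Glo substrate; compounds preincubated 15 min, RT. Hill fits of inhibition normalized to DMSO and no-enzyme.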

[4] = Primary redox qHTS assay for identification of artifact compounds. (AID 1845223);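 also: 0% = DMSO and 100% = reference compound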
In short: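 Amplex Red (25 uM) and HRP (250 mU/mL) in HBSS, with compounds for 15 min, then 250 uM DTT for 30 min, room temperature, dark. Fluorescence 525/598 nm read; normalized to DMSO and 10 uM DA3003; Hill fit.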

COC(=O)C1(C)CCC(O)C2(C)c3c(O)cc(C(C)C)cc3C(O)C(OC(C)=O)C12 (stereo not given)
inactive: Potency [1] | Potency [2] | outcome [3] | outcome [4]

C1=C2CCCN[C@H]2[C@@H]2C[C@H]1[C@H]1CCCCN1C2
inactive: Potency [1] | Potency [2] | outcome [3] | outcome [4]

CC(C)=C1CC[C@]23CO[C@H](C2)[C@@](O)(C(=O)O)CCC13 (stereo not given in full)
inactive: Potency [1] | Potency [2] | outcome [3] | outcome [4]

COC(=O)C1(C)CCC(=O)C2(C)c3c(O)cc(C(C)C)cc3C(O)C(OC(C)=O)C12 (stereo not given)
inactive: Potency [1] | Potency [2] | outcome [3] | outcome [4]

CC(CCc1ccc(O)cc1)O[C@@H]1O[C@H](CO[C@H]2OC[C@](O)(CO)[C@H]2O)[C@@H](O)[C@H](O)[C@H]1O (stereo not given in full)
inactive: Potency [1] | Potency [2] | outcome [3] | outcome [4]

C[C@H]1C(=O)O[C@H]2[C@H](O)[C@]34C5OC(=O)[C@]3(O[C@@H]3OC(=O)[C@H](O)C34[C@H](C(C)(C)C)[C@H]5O)C12O (stereo not given in full)
inactive: Potency [1] | Potency [2] | outcome [3] | outcome [4]

COC1CC(O[C@H]2CC[C@]3(C=O)C4CC[C@]5(C)[C@@H](C6=CC(=O)OC6)CC[C@]5(O)[C@@H]4CC[C@]3(O)C2)OC(C)C1O[C@@H]1O[C@H](CO)[C@@H](O)[C@H](O)[C@H]1O (stereo not given in full)
inactive: Potency [1] | Potency [2] | outcome [3] | outcome [4]

CCC(C)(C#N)O[C@@H]1O[C@H](CO)[C@@H](O)[C@H](O)[C@H]1O (stereo not given in full)
inactive: Potency [1] | Potency [2] | outcome [3] | outcome [4]

N#C[C@@H](O[C@@H]1O[C@H](CO[C@@H]2O[C@H](CO)[C@@H](O)[C@H](O)[C@H]2O)[C@@H](O)[C@H](O)[C@H]1O)c1ccccc1
inactive: Potency [1] | Potency [2] | outcome [3] | outcome [4]

CC(=O)OC12C(O)C(C)C3(O)C4C=C(C)C(=O)C4CC(CO)=CC3C1C2(C)C (stereo not given)
inactive: Potency [1] | Potency [2] | outcome [3] | outcome [4]

CC(=O)OC1CC(O)C2(C)C(CC(OC(C)=O)C3(C)C2CCC2(C)C(c4ccoc4)C(=O)C4OC423)C1(C)C (stereo not given)
inactive: Potency [1] | Potency [2] | outcome [3]

COC1CC(O[C@H]2CC[C@@]3(C)C(=CCC4C3C(O)[C@@H](O)[C@]3(C)[C@@H](C(C)=O)CC[C@]43O)C2)OC(C)C1OC1CC(OC)C(OC2OC(C)C(O)C(O)C2O)C(C)O1 (stereo not given in full)
inactive: outcome [1] inactive [at 11.6 µM] | activity change, negative = thiol reactive [2] 105% [at 11.5 µM] | activity, negative = inhibition [3] 4.68% [at 11.6 µM] | redox activity (% of DA3003) [4] 8.26% [at 11.5 µM]

CCN1C[C@]2(OC(=O)c3ccccc3NC(C)=O)CC[C@H](OC)[C@@]34[C@@H]2C[C@@H]([C@@H]13)[C@@]1(O)C[C@H](OC)[C@H]2C[C@@H]4[C@]1(O)[C@H]2OC
inactive: Potency [1] | Potency [2] | outcome [3]

COC1C(O)C(OC2CCC3(C=O)C(CCC4C3CCC3(C)C(C5=CC(=O)OC5)CCC43O)C2)OC(C)C1OC1OC(CO)C(O)C(O)C1O (stereo not given)
inactive: Potency [1] | Potency [2] | outcome [3] | outcome [4]

CC(C)C1(OO)C=C2C(=O)CC3C(C)(C(=O)O)CCCC3(C)C2CC1 (stereo not given)
inactive: Potency [1] | Potency [2] | outcome [3] | outcome [4]

C=C[C@H]1[C@H](O[C@@H]2O[C@H](CO)[C@@H](O)[C@H](O)[C@H]2O)OC=C2C(=O)OCC[C@H]21
inactive: Potency [1] | Potency [2] | outcome [3] | outcome [4]

Oc1ccc2c3c1O[C@H]1[C@H](N(CCCl)CCCl)CC[C@@]4(O)[C@@H](C2)N(CC2CC2)CC[C@]314
inactive: outcome [1] inactive [at 11.6 µM] | activity change, negative = thiol reactive [2] 7.36% [at 11.5 µM] | activity, negative = inhibition [3] 1.59% [at 11.6 µM] | redox activity (% of DA3003) [4] -0.579% [at 11.5 µM]

Clc1ccc(OCC2=NCCN2)cc1Cl
inactive: Potency [1] | Potency [2] | outcome [3] | outcome [4]

CO[C@@H]1[C@H](O)[C@@H](O[C@@H]2C[C@H]3CC[C@@H]4C(CC[C@]5(C)[C@@H](C6=CC(=O)OC6)CC[C@]45O)[C@@]3(C)[C@H](O)C2)O[C@H](C)[C@@H]1O[C@@H]1O[C@H](CO)[C@@H](O)[C@H](O)[C@H]1O (stereo not given in full)
inactive: Potency [1] | Potency [2] | outcome [3]

Cc1cc(C(=O)CN2CCCC2)c(C)n1-c1ccc(F)cc1
inactive: Potency [1] | Potency [2] | outcome [3] | outcome [4]

CC[C@H]1CN2CC[C@H]1C[C@@H]2[C@@H](O)c1ccnc2ccc(OC)cc12
inactive: Potency [1] | Potency [2] | outcome [3] | outcome [4]

CCc1c(C(=O)C(N)=O)c2c(OCC(=O)OC)cccc2n1Cc1ccccc1
inactive: Potency [1] | Potency [2] | outcome [3] | outcome [4]
